# How the values were obtained:
# Experiment in all cases: PBM binding z-score (relative to random genomic background probes); higher = stronger binding; sequences stand for … in GC…GCGATTGACAGCGTAGAATGAAGG
# [1] = test system: FXR:RXRa (NR concentration 270 nM, RXRa partner concentration 90 nM)
# Summary of the method: (§1)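 Each nuclear receptor dimer, without ligand, was incubated for 1 h on custom Agilent 4×180K protein-binding microarrays. Binding was detected with antibodies against each partner (one per run), and scanned fluorescence was regression-normalized. The binding z-scores are referenced to random human genomic background probes.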
# [2] = test system: LXRa:RXRa (NR concentration 270 nM, RXRa partner concentration 90 nM)
# Summary of the method: as §1
# [3] = test system: LXRa homodimer (NR concentration 270 nM)
# Summary of the method: as §1
# [4] = test system: LXRb:RXRa (NR concentration 270 nM, RXRa partner concentration 90 nM)
# Summary of the method: as §1
# [5] = test system: LXRb homodimer (NR concentration 270 nM)
# Summary of the method: as §1
# [6] = test system: PPARa:RXRa (NR concentration 270 nM, RXRa partner concentration 90 nM)
# Summary of the method: as §1
# [7] = test system: PPARg:RXRa (NR concentration 180 nM, RXRa partner concentration 90 nM)
# Summary of the method: as §1
# [8] = test system: PPARg:RXRa 270nM:90nM, anti-RXR (NR concentration 270 nM, RXRa partner concentration 90 nM)
# Summary of the method: as §1
# [9] = test system: PPARg:RXRa 30nM:10nM, anti-RXR (NR concentration 30 nM, RXRa partner concentration 10 nM)
# Summary of the method: as §1
# [10] = test system: PPARg:RXRa 90nM:30nM, anti-RXR (NR concentration 90 nM, RXRa partner concentration 30 nM)
# Summary of the method: as §1
# [11] = test system: PPARg:RXRa DBDmut IVT, anti-RXR (DBD mutation: RXRa K156A/R161A, NR concentration 270 nM, RXRa partner concentration 90 nM)
# Summary of the method: as §1
# [12] = test system: PPARg:RXRa IVT, anti-PPARg (NR concentration 270 nM, RXRa partner concentration 90 nM)
# Summary of the method: as §1
# [13] = test system: PPARg DBDmut:RXRa IVT, anti-PPARg (DBD mutation: PPARg1 K132A/R137A, NR concentration 270 nM, RXRa partner concentration 90 nM)
# Summary of the method: as §1
# [14] = test system: PPARg DBDmut IVT, anti-PPARg (DBD mutation: PPARg1 K132A/R137A, NR concentration 270 nM)
# Summary of the method: as §1
# [15] = test system: PPARg homodimer (NR concentration 180 nM)
# Summary of the method: as §1
# [16] = test system: PXR:RXRa (NR concentration 270 nM, RXRa partner concentration 90 nM)
# Summary of the method: as §1
# [17] = test system: PXR homodimer (NR concentration 270 nM)
# Summary of the method: as §1
# [18] = test system: RARa:RXR (NR concentration 270 nM, RXRa partner concentration 90 nM)
# Summary of the method: as §1
# [19] = test system: RARa homodimer (NR concentration 270 nM)
# Summary of the method: as §1
# [20] = test system: RARb:RXRa (NR concentration 270 nM, RXRa partner concentration 90 nM)
# Summary of the method: as §1
Sequence,PBM binding z-score [1],PBM binding z-score [2],PBM binding z-score [3],PBM binding z-score [4],PBM binding z-score [5],PBM binding z-score [6],PBM binding z-score [7],PBM binding z-score [8],PBM binding z-score [9],PBM binding z-score [10],PBM binding z-score [11],PBM binding z-score [12],PBM binding z-score [13],PBM binding z-score [14],PBM binding z-score [15],PBM binding z-score [16],PBM binding z-score [17],PBM binding z-score [18],PBM binding z-score [19],PBM binding z-score [20]
CCGACTGCGGCAGAAAGGTTACCATACCATCCGG,0.417,0.665,-0.0134,1.08,-0.692,1.85,1.33,2.53,0.645,2.19,-0.1,0.0365,-0.709,-0.931,0.55,1.05,-0.0131,1.42,-0.186,1.29
TAGCCTAGGTCAGATCGGGCCAGTACACGCTATA,2.56,1.36,-0.186,0.718,-0.385,1.82,0.74,0.997,-0.169,-0.0312,0.552,1.62,-0.751,-0.825,0.487,1.33,-0.37,0.937,-0.817,3.22
ATCGAAAGGACGAGGTGAGTATAGAGAAAGGGAA,0.588,0.168,-0.177,-0.191,-0.00522,0.0333,0.589,-0.152,0.508,0.313,0.186,0.649,0.713,0.658,0.139,-0.25,0.286,0.04,0.504,1.31
GTACCAAGGTGAATCGGTCGTTGATGAGTAGGCG,0.346,0.0414,-0.326,-0.181,-0.693,1.05,0.567,0.624,-0.427,0.0488,1.93,2.44,-0.354,-0.848,-0.00106,-0.262,-0.354,0.293,-0.11,1.67
TCTTGTAGATCAGCAGGTTAAGAAAGCTGGCCAA,-0.00874,0.161,-0.357,0.167,-0.4,0.684,-0.446,1.3,2.21,1.66,1.47,0.491,0.15,0.117,-0.272,0.155,-0.284,0.351,-0.421,0.213
CCTCGGAGGACAATAGGAGGTCAGAGCTGCCAGA,0.746,2.4,3.23,1.38,-0.2,1.87,0.443,0.389,-0.612,-0.255,-0.0175,0.979,-0.47,-1.32,1.01,1.76,0.364,2.08,-0.149,2.29
CGAACTAGGTAAGAACAGGACAGTGAAGGATGAT,-0.196,-0.204,-0.208,-0.602,-0.626,0.502,0.928,0.462,0.267,0.273,3.73,2.52,0.465,0.0684,0.00147,-0.257,-0.137,-0.362,-0.184,-0.143
ATATGTAGGTTATCGGGTCGTTCAGTTTGCGCAT,1.16,1.68,0.76,1.73,0.781,3.79,5,4.95,2.24,4.25,7.3,6.87,1.68,1.58,1.6,1.91,2.09,1.62,1.26,1.42
CCTCGGAGAACAACAGGAGGTCAGAGCTGCCAGA,0.847,1.87,1.86,1.46,-0.303,1.82,0.213,-0.135,-1.02,-0.29,-0.197,-0.0712,-1.48,-1.85,1.77,1.71,0.361,2.04,0.98,2.01
TCGAGTAGGTTAGTCGGGACATTCAGCCAACATA,2.7e-05,0.0232,-0.222,-0.141,-1.03,0.291,0.156,0.639,0.983,0.955,1.85,1.48,-0.367,-1.31,-0.431,-0.161,-0.242,0.166,-0.452,0.165
CGTCCCAGGTCAAGGTCAGTGAAAGAGACTCGAA,6.02,4.67,1.45,3.68,0.553,5,4.32,4.51,1.14,3.02,2.24,3.62,0.134,-0.571,3.49,4.05,1.33,4.43,2.12,5.02
GGAACGAGGGCATTCGTGTTGATAGCATGGCGAT,0.778,0.372,-0.449,0.152,-0.674,1.39,0.763,0.768,-0.395,0.413,3.27,2.25,-0.566,-0.299,0.242,0.774,0.237,0.37,-0.471,1.62
AATATTAGTTGACTTAGGGCAACCGATACGACGC,0.123,0.163,0.741,0.405,0.26,0.162,1.09,0.355,0.448,0.286,0.114,0.435,1.41,0.654,0.835,0.143,0.976,0.751,1.92,0.721
TCTGCCAGGTCAGTTGGTCAGCTAACGAGCTGCC,1.42,0.919,-0.414,0.653,0.604,1.61,-0.0729,1.28,1.13,0.918,1.26,1.9,-0.28,0.0313,0.213,0.349,-0.79,0.976,-1.08,3.29

# From the supplement of paper PMC6555819
